The conditions of assay [1]: Ebola virus entry reporter assay, green channel fluorescence. On the technique in general: Reporter assays use an easily measured gene product as a stand-in for the process of interest.
The conditions of assay [2]: Ebola virus entry cell assay, ratio channel.

For part of these data: Potency and affinity values are given separately. Activity calls are given as the source filed them. Entries that show only a call come without a potency.

For the compound `COC(=O)[C@H]1[C@H]2C[C@@H]3c4[nH]c5cc(OC)ccc5c4CCN3C[C@H]2C[C@@H](OC(=O)c2cc(OC)c(OC)c(OC)c2)[C@@H]1OC`, the outcome in assay [1] and in assay [2] was inactive.

Take `Cc1[nH]cnc1CN1CCc2c(c3ccccc3n2C)C1=O`: the outcome in assay [1] and in assay [2] was inactive.

On to `NC12CC3CC(CC(C3)C1)C2`, for which the compound was called inactive in assay [1] and in assay [2].

On to `N[C@@H](C(=O)N[C@@H]1C(=O)N2C(C(=O)O)=C(Cl)CS[C@H]12)c1ccccc1`, for which the compound was classed as inactive in assay [1] and in assay [2].

As for `O=C1OCCN1/N=C/c1ccc([N+](=O)[O-])o1`, the result in assay [1] and in assay [2] was inactive.

With `O=C(O)c1ccc(-n2nc(-c3ccccc3O)nc2-c2ccccc2O)cc1`, the result in assay [1] and in assay [2] was inactive.

Consider `NC1[C@H]2CN(c3nc4c(cc3F)c(=O)c(C(=O)O)cn4-c3ccc(F)cc3F)C[C@@H]12` (stereo not given in full), for which the compound was called inactive in assay [1] and in assay [2].

As to `O=C(C1CCCCC1)N1CC(=O)N2CCc3ccccc3C2C1` (stereo not given), the compound was called inactive in assay [1] and in assay [2].

With `Cc1cccc(Nc2ccccc2C(=O)O)c1C`, the compound was classed as inactive in assay [1] and in assay [2].

As for `O=NN(CCCl)C(=O)NCCCl`, the result in assay [1] and in assay [2] was inactive.

For the compound `CC(C)(C)C(=O)OCOP(=O)(COCCn1cnc2c(N)ncnc21)OCOC(=O)C(C)(C)C`, the compound was classed as inactive in assay [1] and in assay [2].

Regarding `CC1=C(C(=O)O)N2C(=O)[C@@H](NC(=O)[C@H](N)c3ccccc3)[C@H]2SC1`, the compound was classed as inactive in assay [1] and in assay [2].

`CO[C@@]12[C@H](COC(N)=O)C3=C(C(=O)C(C)=C(N)C3=O)N1C[C@@H]1N[C@@H]12`: the call in assay [1] and in assay [2] was inactive.

As to `CCC1(c2ccccc2)C(=O)NCNC1=O`, the compound was classed as inactive in assay [1] and in assay [2].

In the case of `CCOC(=O)[C@H](CCc1ccccc1)N[C@@H](C)C(=O)N1[C@H](C(=O)O)C[C@@H]2CCC[C@@H]21`, the outcome in assay [1] and in assay [2] was inactive.
